Assay results reported in PMC7862700, “An all-to-all approach to the identification of sequence-specific readers for epigenetic DNA modifications on cytosine”.

How the values were obtained:
Assay in all cases: DAPPL (digital affinity profiling via proximity ligation, sequencing); 10 mM Tris-HCl pH 7.5, 50 mM NaCl, 1 mM DTT, 4% glycerol, room temperature, 30 min; GST-TFs on glutathione beads, 16-mer random dsDNA library, 0.1% formaldehyde crosslink after washing; high values mean tight binding
FLI1 = molecular target: T1, FLI1 (Homo sapiens, UniProt Q01543 1-452); details: protein: recombinant; tags: N-terminal GST; dsDNA, one strand shown
T1 sequence: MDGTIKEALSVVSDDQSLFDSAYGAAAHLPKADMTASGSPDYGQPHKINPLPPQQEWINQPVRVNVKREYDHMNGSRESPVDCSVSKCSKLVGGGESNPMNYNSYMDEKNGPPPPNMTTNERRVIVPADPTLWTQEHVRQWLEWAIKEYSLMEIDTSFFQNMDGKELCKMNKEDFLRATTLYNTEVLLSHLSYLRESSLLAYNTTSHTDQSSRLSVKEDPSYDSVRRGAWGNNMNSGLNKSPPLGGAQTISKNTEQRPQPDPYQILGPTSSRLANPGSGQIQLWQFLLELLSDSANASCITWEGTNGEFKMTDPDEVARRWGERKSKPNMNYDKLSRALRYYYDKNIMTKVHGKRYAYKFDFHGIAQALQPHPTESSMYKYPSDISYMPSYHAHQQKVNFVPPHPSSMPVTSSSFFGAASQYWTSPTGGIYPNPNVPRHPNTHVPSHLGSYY
How it was run: (§1)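 GST fusions of human transcription factors were expressed in yeast and captured with glutathione beads. Once given DNA barcodes and pooled alongside a tag-only sample, they were incubated for 30 min at room temperature with 200 nmole of a random double-stranded 16-mer DNA library in Tris/NaCl/DTT/glycerol buffer, then washed, crosslinked (0.1% formaldehyde), proximity-ligated, PCR-amplified and sequenced on an Illumina NextSeq500. The binding signal of each hexamer is its read frequency for a factor divided by its frequency for the tag-only sample.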

ELK1 = molecular target: T2, ELK1 (Homo sapiens, UniProt P19419 1-428); details: protein: recombinant; tags: N-terminal GST; dsDNA, one strand shown
T2 sequence: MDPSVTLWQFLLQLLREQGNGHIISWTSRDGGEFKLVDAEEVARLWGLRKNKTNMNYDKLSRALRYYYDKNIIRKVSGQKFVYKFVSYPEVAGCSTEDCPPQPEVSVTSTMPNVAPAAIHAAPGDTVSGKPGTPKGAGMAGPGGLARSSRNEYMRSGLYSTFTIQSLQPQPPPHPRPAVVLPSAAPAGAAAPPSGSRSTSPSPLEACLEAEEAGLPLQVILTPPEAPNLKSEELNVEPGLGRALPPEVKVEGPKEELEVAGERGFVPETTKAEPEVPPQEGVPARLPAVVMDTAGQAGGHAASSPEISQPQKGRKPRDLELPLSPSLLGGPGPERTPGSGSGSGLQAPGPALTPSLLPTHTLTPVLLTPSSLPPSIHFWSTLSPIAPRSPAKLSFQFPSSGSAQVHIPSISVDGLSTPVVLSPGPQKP
How it was run: as §1

GABPA = molecular target: T3, GABPA (Homo sapiens, UniProt Q06546 1-454); details: protein: recombinant; tags: N-terminal GST; dsDNA, one strand shown
T3 sequence: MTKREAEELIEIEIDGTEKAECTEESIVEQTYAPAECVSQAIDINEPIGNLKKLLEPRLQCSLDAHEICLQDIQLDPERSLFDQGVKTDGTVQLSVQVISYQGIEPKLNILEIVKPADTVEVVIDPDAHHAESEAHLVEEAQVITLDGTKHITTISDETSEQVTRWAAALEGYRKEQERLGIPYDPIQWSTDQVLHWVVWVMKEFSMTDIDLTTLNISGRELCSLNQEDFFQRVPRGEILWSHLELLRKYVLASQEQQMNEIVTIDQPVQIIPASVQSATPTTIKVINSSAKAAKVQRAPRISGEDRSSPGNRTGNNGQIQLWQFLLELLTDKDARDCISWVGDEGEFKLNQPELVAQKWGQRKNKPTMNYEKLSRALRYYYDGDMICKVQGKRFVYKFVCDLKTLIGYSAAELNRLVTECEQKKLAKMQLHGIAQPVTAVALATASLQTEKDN
How it was run: as §1

ERG = molecular target: T4, ERG (Homo sapiens, UniProt P11308 1-479); details: protein: recombinant; tags: N-terminal GST; dsDNA, one strand shown
T4 sequence: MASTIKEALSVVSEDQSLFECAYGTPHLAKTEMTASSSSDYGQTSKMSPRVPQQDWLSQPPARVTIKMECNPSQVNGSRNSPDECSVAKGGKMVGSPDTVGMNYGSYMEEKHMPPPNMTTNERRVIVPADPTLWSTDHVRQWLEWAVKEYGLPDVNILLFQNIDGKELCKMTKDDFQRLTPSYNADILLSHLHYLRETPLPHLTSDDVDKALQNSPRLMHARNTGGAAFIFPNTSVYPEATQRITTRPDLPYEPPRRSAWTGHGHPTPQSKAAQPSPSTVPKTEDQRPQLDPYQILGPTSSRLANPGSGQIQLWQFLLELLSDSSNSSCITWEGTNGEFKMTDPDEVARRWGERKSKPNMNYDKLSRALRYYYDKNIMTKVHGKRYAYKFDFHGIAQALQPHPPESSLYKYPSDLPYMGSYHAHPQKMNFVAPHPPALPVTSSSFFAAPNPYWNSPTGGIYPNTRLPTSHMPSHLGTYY
How it was run: as §1

ELF1 = ELF1 (Homo sapiens, UniProt P32519 1-619); details: protein: recombinant; tags: N-terminal GST; dsDNA, one strand shown
How it was run: as §1

EHF = molecular target: T5, EHF (Homo sapiens, UniProt Q9NZC4 1-300); details: protein: recombinant; tags: N-terminal GST; dsDNA, one strand shown
T5 sequence: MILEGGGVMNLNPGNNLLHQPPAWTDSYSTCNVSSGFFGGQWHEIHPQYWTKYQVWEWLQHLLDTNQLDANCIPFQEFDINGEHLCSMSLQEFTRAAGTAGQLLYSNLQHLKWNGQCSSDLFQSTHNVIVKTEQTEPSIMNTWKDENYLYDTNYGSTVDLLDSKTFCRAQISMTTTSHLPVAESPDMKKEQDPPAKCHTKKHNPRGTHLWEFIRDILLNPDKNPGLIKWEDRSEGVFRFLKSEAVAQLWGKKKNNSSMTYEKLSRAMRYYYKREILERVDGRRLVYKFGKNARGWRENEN
How it was run: as §1

SPI1 = SPI1 (Homo sapiens, UniProt P17947 1-270); details: protein: recombinant; tags: N-terminal GST; dsDNA, one strand shown
How it was run: as §1

SPIB = SPIB (Homo sapiens, UniProt Q01892 1-262); details: protein: recombinant; tags: N-terminal GST; dsDNA, one strand shown
How it was run: as §1

ELK3 = molecular target: T6, ELK3 (Homo sapiens, UniProt P41970 1-407); details: protein: recombinant; tags: N-terminal GST; dsDNA, one strand shown
T6 sequence: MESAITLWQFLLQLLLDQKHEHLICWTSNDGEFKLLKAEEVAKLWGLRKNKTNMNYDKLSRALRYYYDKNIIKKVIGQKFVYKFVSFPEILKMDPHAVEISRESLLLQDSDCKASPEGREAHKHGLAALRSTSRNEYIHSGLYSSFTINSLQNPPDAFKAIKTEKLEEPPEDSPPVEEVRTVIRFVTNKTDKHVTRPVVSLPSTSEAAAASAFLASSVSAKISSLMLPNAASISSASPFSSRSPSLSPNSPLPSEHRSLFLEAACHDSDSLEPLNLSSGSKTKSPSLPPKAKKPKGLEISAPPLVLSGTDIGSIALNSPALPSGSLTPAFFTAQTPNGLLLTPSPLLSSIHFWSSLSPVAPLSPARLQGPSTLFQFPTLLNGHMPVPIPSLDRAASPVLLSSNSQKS
How it was run: as §1

FEV = molecular target: T7, FEV (Homo sapiens, UniProt Q99581 1-238); details: protein: recombinant; tags: N-terminal GST; dsDNA, one strand shown
T7 sequence: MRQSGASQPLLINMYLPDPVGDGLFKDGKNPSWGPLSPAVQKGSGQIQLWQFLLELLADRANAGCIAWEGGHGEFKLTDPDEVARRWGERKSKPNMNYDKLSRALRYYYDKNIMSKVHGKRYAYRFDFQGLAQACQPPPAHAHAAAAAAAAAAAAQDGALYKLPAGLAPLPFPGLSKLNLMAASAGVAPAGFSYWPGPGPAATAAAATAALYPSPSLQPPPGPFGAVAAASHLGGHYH
How it was run: as §1

ETV5 = ETV5 (Homo sapiens, UniProt P41161 1-510); details: protein: recombinant; tags: N-terminal GST; dsDNA, one strand shown
How it was run: as §1

HSF1 = HSF1 (Homo sapiens, UniProt Q00613 1-529); details: protein: recombinant; tags: N-terminal GST; chain copies: 3; dsDNA, one strand shown
How it was run: as §1

SPIC = molecular target: T8, SPIC (Homo sapiens, UniProt Q8N5J4 1-248); details: protein: recombinant; tags: N-terminal GST; dsDNA, one strand shown
T8 sequence: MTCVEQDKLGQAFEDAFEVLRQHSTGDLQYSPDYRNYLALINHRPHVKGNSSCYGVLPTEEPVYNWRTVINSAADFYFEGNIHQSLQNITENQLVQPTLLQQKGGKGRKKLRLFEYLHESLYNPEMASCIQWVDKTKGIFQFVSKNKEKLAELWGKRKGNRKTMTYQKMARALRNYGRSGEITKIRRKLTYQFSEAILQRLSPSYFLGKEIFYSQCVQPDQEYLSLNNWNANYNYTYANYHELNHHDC
How it was run: as §1

ELF4 = ELF4 (Homo sapiens, UniProt Q99607 1-663); details: protein: recombinant; tags: N-terminal GST; dsDNA, one strand shown
How it was run: as §1

ELK4 = molecular target: T9, ELK4 (Homo sapiens, UniProt P28324-2 1-405); details: protein: recombinant; tags: N-terminal GST; dsDNA, one strand shown
T9 sequence: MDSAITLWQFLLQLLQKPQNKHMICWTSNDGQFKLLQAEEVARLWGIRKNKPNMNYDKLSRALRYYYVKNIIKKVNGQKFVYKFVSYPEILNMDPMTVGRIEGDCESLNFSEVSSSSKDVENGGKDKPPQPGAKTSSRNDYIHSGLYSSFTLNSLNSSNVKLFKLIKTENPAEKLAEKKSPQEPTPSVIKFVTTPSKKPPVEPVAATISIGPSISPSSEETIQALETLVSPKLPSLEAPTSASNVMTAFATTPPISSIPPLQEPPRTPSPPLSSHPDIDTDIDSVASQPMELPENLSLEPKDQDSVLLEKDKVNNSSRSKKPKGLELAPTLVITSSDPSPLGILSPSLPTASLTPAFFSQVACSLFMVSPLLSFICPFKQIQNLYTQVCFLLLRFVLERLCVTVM
How it was run: as §1

ETV2 = molecular target: T10, ETV2 (Homo sapiens, UniProt O00321 1-342); details: protein: recombinant; tags: N-terminal GST; dsDNA, one strand shown
T10 sequence: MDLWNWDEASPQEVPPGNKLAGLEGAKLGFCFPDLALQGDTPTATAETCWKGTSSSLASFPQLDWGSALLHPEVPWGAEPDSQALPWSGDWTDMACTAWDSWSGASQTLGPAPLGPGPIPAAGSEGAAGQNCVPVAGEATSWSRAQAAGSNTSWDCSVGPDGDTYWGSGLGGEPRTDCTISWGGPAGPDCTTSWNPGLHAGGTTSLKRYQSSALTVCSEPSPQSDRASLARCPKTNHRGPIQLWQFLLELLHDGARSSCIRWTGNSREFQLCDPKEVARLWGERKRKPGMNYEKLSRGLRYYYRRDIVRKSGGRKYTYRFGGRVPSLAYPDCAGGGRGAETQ
How it was run: as §1

ELF3 = molecular target: T11, ELF3 (Homo sapiens, UniProt P78545 1-371); details: protein: recombinant; tags: N-terminal GST; dsDNA, one strand shown
T11 sequence: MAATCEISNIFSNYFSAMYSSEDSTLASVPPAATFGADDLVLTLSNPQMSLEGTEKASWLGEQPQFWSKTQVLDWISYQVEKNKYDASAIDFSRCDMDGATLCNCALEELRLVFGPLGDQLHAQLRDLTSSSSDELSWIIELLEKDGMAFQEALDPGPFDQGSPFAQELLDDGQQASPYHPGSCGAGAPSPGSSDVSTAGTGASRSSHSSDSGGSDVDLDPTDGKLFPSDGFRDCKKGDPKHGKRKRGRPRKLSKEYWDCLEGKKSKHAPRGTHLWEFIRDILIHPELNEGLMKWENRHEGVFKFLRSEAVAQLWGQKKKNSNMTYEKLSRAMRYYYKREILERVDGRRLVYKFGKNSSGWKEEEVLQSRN
How it was run: as §1

CRX = CRX (Homo sapiens, UniProt O43186 1-299); details: protein: recombinant; tags: N-terminal GST; dsDNA, one strand shown
How it was run: as §1

ETV1 = ETV1 (Homo sapiens, UniProt P50549 1-477); details: protein: recombinant; tags: N-terminal GST; dsDNA, one strand shown
How it was run: as §1

CRX, sequence (O43186 whole entry): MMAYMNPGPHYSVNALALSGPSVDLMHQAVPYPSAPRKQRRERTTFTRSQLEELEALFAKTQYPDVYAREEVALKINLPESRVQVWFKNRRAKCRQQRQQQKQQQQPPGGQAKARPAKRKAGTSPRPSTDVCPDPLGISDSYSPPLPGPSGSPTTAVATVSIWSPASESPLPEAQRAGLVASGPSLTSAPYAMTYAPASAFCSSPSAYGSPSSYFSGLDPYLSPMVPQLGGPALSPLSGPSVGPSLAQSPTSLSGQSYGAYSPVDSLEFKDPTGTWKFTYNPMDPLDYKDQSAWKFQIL
SPIB, sequence (Q01892 whole entry): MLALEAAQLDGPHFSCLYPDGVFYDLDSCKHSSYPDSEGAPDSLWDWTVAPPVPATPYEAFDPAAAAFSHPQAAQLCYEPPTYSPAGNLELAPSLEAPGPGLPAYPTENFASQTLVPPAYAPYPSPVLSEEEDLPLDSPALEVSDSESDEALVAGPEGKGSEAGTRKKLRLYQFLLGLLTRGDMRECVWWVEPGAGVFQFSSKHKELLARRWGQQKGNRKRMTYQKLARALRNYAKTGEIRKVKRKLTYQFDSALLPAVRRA
ELF1, sequence (P32519 whole entry): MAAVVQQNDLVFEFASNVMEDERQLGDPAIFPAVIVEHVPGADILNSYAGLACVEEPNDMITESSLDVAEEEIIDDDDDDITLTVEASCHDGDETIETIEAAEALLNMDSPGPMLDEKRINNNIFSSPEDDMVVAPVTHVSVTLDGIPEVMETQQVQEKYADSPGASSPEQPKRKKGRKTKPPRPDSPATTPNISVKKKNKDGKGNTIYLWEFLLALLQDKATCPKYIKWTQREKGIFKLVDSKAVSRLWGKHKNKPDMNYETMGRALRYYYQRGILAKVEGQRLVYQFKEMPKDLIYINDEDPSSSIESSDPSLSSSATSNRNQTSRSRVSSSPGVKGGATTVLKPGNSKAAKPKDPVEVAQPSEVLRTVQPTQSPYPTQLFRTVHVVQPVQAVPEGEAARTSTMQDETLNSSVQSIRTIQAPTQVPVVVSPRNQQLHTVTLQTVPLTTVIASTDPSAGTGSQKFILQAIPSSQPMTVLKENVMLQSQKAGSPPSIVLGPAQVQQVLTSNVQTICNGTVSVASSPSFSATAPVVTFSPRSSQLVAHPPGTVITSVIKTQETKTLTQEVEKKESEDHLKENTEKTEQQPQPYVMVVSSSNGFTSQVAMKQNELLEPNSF
ELF4, sequence (Q99607 whole entry): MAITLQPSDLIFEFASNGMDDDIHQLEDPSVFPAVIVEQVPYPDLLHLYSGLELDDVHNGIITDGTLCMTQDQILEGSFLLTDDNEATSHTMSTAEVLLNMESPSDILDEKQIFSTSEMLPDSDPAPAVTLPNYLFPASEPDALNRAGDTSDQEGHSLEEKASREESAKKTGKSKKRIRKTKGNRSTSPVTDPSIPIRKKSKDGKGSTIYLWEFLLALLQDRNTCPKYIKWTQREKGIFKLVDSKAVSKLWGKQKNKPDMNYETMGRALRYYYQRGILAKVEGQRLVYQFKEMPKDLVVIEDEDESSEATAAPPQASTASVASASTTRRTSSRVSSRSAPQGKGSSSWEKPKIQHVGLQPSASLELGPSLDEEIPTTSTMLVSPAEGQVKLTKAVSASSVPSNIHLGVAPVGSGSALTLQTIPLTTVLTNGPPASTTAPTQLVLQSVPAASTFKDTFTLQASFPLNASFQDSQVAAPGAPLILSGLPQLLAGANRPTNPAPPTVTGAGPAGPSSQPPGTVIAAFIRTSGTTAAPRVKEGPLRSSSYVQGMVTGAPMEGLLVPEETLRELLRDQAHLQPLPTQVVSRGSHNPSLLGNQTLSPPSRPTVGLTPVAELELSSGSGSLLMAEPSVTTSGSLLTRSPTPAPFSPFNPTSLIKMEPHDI
ETV1, sequence (P50549 whole entry): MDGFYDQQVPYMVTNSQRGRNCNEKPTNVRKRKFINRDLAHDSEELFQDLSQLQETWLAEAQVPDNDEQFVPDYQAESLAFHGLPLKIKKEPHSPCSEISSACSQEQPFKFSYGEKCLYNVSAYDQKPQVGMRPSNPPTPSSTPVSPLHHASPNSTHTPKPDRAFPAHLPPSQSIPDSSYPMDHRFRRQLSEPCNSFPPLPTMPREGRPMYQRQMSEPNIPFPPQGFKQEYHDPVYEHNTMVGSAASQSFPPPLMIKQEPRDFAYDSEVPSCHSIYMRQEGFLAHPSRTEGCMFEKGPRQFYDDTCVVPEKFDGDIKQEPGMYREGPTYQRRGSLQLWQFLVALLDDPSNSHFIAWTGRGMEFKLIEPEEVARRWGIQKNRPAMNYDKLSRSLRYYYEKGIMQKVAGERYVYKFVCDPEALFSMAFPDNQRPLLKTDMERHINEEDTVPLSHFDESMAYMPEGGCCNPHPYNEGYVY
HSF1, sequence (Q00613 whole entry): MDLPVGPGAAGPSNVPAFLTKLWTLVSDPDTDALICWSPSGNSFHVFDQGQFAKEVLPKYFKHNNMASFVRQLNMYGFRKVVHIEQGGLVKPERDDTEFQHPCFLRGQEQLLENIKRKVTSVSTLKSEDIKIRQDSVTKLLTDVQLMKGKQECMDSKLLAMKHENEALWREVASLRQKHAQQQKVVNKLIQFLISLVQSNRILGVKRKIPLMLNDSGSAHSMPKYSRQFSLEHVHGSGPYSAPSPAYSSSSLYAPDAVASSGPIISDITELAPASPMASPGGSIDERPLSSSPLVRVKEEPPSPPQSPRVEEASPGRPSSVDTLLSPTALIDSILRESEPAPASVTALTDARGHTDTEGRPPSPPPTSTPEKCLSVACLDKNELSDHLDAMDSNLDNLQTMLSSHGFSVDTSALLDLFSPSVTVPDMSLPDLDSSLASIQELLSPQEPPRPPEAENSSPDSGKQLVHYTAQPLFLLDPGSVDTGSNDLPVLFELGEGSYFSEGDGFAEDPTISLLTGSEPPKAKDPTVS
ETV5, sequence (P41161 whole entry): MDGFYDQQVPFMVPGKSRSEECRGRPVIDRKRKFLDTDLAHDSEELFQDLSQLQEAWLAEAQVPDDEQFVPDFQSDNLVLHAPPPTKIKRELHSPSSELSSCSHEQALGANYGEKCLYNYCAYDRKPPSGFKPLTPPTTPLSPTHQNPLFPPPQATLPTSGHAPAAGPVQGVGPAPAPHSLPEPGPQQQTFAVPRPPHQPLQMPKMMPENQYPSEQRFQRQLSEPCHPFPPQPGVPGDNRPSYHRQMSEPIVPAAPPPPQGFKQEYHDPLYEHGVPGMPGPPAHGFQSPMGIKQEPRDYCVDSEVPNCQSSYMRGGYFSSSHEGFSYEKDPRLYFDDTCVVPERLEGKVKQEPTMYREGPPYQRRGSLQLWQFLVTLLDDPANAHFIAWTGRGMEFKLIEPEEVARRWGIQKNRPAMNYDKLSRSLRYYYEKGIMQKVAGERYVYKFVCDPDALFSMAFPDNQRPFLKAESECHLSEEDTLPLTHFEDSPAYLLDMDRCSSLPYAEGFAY

TGCACT
binding signal (FLI1): 1.37 fold enrichment (6-mer frequency, TF over GST control)
binding signal (ELK1): 1.58 fold enrichment (6-mer frequency, TF over GST control)
binding signal (GABPA): 1.4 fold enrichment (6-mer frequency, TF over GST control)
binding signal (ERG): 1.43 fold enrichment (6-mer frequency, TF over GST control)
binding signal (ELF1): 1.42 fold enrichment (6-mer frequency, TF over GST control)
binding signal (EHF): 1.3 fold enrichment (6-mer frequency, TF over GST control)
binding signal (SPI1): 1.68 fold enrichment (6-mer frequency, TF over GST control)
binding signal (SPIB): 1.21 fold enrichment (6-mer frequency, TF over GST control)
binding signal (ELK3): 1.26 fold enrichment (6-mer frequency, TF over GST control)
binding signal (FEV): 1.51 fold enrichment (6-mer frequency, TF over GST control)
binding signal (ETV5): 1.37 fold enrichment (6-mer frequency, TF over GST control)
binding signal (HSF1): 1.02 fold enrichment (6-mer frequency, TF over GST control)
binding signal (SPIC): 1.33 fold enrichment (6-mer frequency, TF over GST control)
binding signal (ELF4): 1.33 fold enrichment (6-mer frequency, TF over GST control)
binding signal (ELK4): 1.31 fold enrichment (6-mer frequency, TF over GST control)
binding signal (ETV2): 1.46 fold enrichment (6-mer frequency, TF over GST control)
binding signal (ELF3): 1.55 fold enrichment (6-mer frequency, TF over GST control)
binding signal (CRX): 1.06 fold enrichment (6-mer frequency, TF over GST control)
binding signal (ETV1): 1.33 fold enrichment (6-mer frequency, TF over GST control)
